Inconclusive results are not listed. The source made the active and inactive calls. Unless noted, calls follow the shape of the dose curve; as a rule, active = well fitted curve in the direction sought with a large enough effect in the repeat runs; inconclusive = weak or mixed curves; inactive = no such curve, though single readings can be large; an effect the other way counts as inactive or inconclusive.
Key:
[1] = qHTS assay to identify small molecule antagonists of the TGF-beta/Smad signaling pathway - cell viability counter screen (AID 1346824); details: SBE-bla HEK293T viability, CellTiter-Glo luminescence; series mostly up to 76.8 µM; also: nearly all actives have a fitted effect of over 50% in size
Summary of the method: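 SBE-bla HEK 293T cells were plated overnight at 37 C, then given compounds in DMSO plus TGF-beta1 (added as 0.25 ng/mL solution) for 5 hr. After the bla read, CellTiter-Glo was added to the same wells and luminescence read after 30 min at room temperature.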

[2] = qHTS assay to identify small molecule agonists of the TGF-beta/Smad signaling pathway - cell viability counter screen (AID 1346829); details: SBE-bla HEK293T viability, CellTiter-Glo luminescence, 5 h; series mostly up to 76.8 µM; also: top concentration of the series differs between compounds; nearly all actives have a fitted effect of over 45% in size
Summary of the method: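 After overnight seating at 37 C and 5% CO2, reporter cells got compounds for 5 hr and FRET substrate for 2 hr; cell viability then came from CellTiter-Glo luminescence.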

[3] = qHTS assay to identify small molecule agonists of the TGF-beta/Smad signaling pathway (AID 1346859; active = well fitted activation curve with a large enough effect in the signal ratio in the repeat runs, not every such curve was filed as active; the % refers to the signal ratio); details: SBE-bla HEK293T, TGF-beta/Smad beta-lactamase reporter, 5 h; series mostly up to 76.8 µM
Summary of the method: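 Beta-lactamase reporter activity downstream of Smad binding elements was measured in stably transfected HEK 293T cells; compounds were incubated for 5 hr, substrate for 2 hr at room temperature.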

[4] = target: Thyrotropin-releasing hormone receptor (Homo sapiens) (UniProt P34981); test: qHTS assay to identify small molecule antagonists of the thyrotropin-releasing hormone receptor (TRHR) signaling pathway (AID 1346877; active = well fitted inhibition curve with a large enough effect in the repeat runs, not every such curve was filed as active); details: TRHR-HEK293, TRH-induced calcium fluorescence, antagonist mode; series mostly up to 51.3 µM
Summary of the method: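 Overnight-plated (18 h, 37 °C) HEK293 cells expressing TRHR were dye-loaded 2 h, treated with compound, then stimulated with TRH at 1 nM final. Fluorescence intensity was captured every second for 3 min.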

[5] = target: Thyrotropin-releasing hormone receptor (Homo sapiens) (UniProt P34981); test: qHTS assay to identify small molecule agonists of the thyrotropin-releasing hormone receptor (TRHR) signaling pathway (AID 1346891; calls by dose curve;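 also: HEK293 cells expressing TRHR with calcium dye readout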); details: TRHR-HEK293 calcium fluorescence, agonist mode; series mostly up to 57.6 µM
Summary of the method: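 Overnight-plated (18 h, 37 °C, 5% CO2) TRHR-Hek293 cells; 2 h calcium dye at 37 °C; compound in DMSO; 3-min kinetic fluorescence read.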

[6] = Caspase-3/7 induction in HepG2 cells by small molecules, qHTS assay (AID 1346978); details: HepG2 caspase-3/7 activation, Caspase-Glo luminescence, 17 h; series mostly up to 92.4 µM; also: nearly all actives have a fitted effect of over 15% in size
Summary of the method: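 Wild-type HepG2 cells (2,000/well) were settled 5 h at 37 C, 5% CO2, then exposed to compounds in DMSO for 17 h. Caspase-3/7 activity was read by luminescence 30 min after adding Caspase-Glo 3/7 reagent at room temperature.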

[7] = Caspase-3/7 induction in CHO-K1 cells by small molecules, qHTS cell viability counter screen (AID 1346979); details: CellTiter-Fluor fluorescence, 17 h; series mostly up to 92.4 µM; also: nearly all actives have a fitted effect of over 35% in size
Summary of the method: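 Multiplexed with Caspase-Glo 3/7 in CHO-K1 cells, this counter screen added CellTiter-Fluor after 16hr of compound exposure and recorded fluorescence 1hr later.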

[8] = Caspase-3/7 induction in CHO-K1 cells by small molecules, qHTS assay (AID 1346980); details: CHO-K1 caspase-3/7 induction, Caspase-Glo luminescence, 17 h; series mostly up to 92.4 µM; also: nearly all actives have a fitted effect of over 15% in size
Summary of the method: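 Wild-type cells were seeded at 1,500 per well and settled 5 hr at 37 C, 5% CO2, then exposed to DMSO-dissolved compounds for 17 hr. Caspase-Glo 3/7 reagent was added, and luminescence was read after 30min at room temperature.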

[9] = Caspase-3/7 induction in HepG2 cells by small molecules, qHTS cell viability counter screen (AID 1346981); details: CellTiter-Fluor fluorescence, 17 h; series mostly up to 92.4 µM; also: nearly all actives have a fitted effect of over 30% in size
Summary of the method: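 Treatment of HepG2 cells with DMSO-delivered compounds ran 16 hr at 37 C following a 5-hr pre-incubation of 2,000 cells/well. CellTiter-Fluor fluorescence, read after 1 hr, served as the viability measure in a qHTS format.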

[10] = Human pregnane X receptor (PXR) small molecule agonists, qHTS cell viability counter screen (AID 1346977); details: PXR-Luc HepG2 viability, CellTiter-Fluor, 24 h; series mostly up to 92.4 µM; also: nearly all actives have a fitted effect of over 50% in size
Summary of the method: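 After a 5hr pre-incubation, PXR-Luc HepG2 cells received compounds plus positive control in DMSO and were kept 24hr at 37C. Cell viability was quantified by fluorescence from CellTiter-Fluor added for the final hour.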
% is scaled to controls: 0 for no effect and ±100 for the full control effect.

Sequence of Thyrotropin-releasing hormone receptor (Homo sapiens) (P34981 whole entry, looked up): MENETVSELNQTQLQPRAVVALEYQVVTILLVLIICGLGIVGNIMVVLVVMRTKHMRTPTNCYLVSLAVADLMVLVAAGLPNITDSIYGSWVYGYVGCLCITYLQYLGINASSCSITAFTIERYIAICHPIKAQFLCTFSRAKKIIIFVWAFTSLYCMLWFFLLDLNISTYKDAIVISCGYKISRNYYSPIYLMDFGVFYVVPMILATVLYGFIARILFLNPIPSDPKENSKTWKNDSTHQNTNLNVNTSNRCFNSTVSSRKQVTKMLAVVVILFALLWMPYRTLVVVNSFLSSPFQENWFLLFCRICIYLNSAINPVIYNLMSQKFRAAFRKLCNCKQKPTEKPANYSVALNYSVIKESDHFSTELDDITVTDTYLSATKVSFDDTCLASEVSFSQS

COc1cc2c(cc1OC)C(=O)C(CC1CCN(Cc3ccccc3)CC1)C2 (centres undefined)
inactive: outcome [1] | outcome [2] | outcome [3] | outcome [4] | outcome [5] | outcome [6] | Potency [7] | outcome [8] | outcome [9]

CC(C)NCC(O)c1ccc2ccccc2c1 (centres undefined)
inactive: outcome [1] | outcome [2] | outcome [3] | outcome [4] | outcome [5] | outcome [6] | outcome [8] | outcome [9]

CC(=O)C(C)O (centres undefined)
inactive: outcome [1] | outcome [2] | outcome [3] | outcome [4] | outcome [5] | outcome [6] | Potency [7] | outcome [8] | outcome [9]

CC(C)CO
inactive: outcome [1] | outcome [2] | outcome [3] | outcome [4] | outcome [5] | outcome [6] | Potency [7] | outcome [8] | outcome [9]

O=C(Cl)c1ccccc1[N+](=O)[O-]
inactive: outcome [1] | outcome [2] | outcome [3] | outcome [4] | outcome [5] | outcome [6] | Potency [7] | outcome [8] | outcome [9]

CC(=O)OC(C)=O
inactive: outcome [1] | outcome [2] | outcome [3] | outcome [4] | outcome [5] | outcome [10] | Potency [7] | outcome [8] | outcome [9]

C=CC(=O)CCCCC
inactive: outcome [1] | outcome [2] | outcome [3] | outcome [10] | outcome [6] | Potency [7] | outcome [8] | outcome [9]

OC[C@@H](O)C(O)[C@@H](O)CO (some centres undefined)
inactive: outcome [1] | outcome [2] | outcome [3] | outcome [4] | outcome [5] | outcome [6] | Potency [7] | outcome [8] | outcome [9]

CCCCCC/C=C/C(=O)OC
inactive: outcome [1] | outcome [2] | outcome [3] | outcome [10] | outcome [6] | Potency [7] | outcome [8] | outcome [9]

CCC/C=C(\C=O)CC
inactive: outcome [1] | outcome [2] | outcome [3] | outcome [4] | outcome [5] | outcome [6] | Potency [7] | outcome [8] | outcome [9]

CC(C)C[C@@H]1[C@H](c2ccccc2)OC(=O)N1CCCN1CCCCCC1
inactive: outcome [1] | outcome [2] | outcome [3] | outcome [4] | outcome [5] | outcome [6] | Potency [7] | outcome [8] | outcome [9]

ONc1ccccc1
inactive: outcome [1] | outcome [2] | outcome [3] | outcome [4] | outcome [5] | outcome [6] | Potency [7] | outcome [8] | outcome [9]

CC1CC(=O)CC(C)(C)C1 (centres undefined)
inactive: outcome [1] | outcome [2] | outcome [3] | outcome [10] | outcome [6] | Potency [7] | outcome [8] | outcome [9]

CCCCCCC1(C)CCC(=O)O1 (centres undefined)
inactive: outcome [1] | outcome [2] | outcome [3] | outcome [4] | outcome [5] | outcome [6] | Potency [7] | outcome [8] | outcome [9]

O=C(O)CCCCCC(=O)O
inactive: outcome [1] | outcome [2] | outcome [3] | outcome [4] | outcome [5] | outcome [6] | Potency [7] | outcome [8] | outcome [9]

CCO[Si](CC)(OCC)OCC
inactive: outcome [1] | outcome [2] | outcome [3] | outcome [4] | outcome [5] | outcome [6] | Potency [7] | outcome [8] | outcome [9]

Cc1cccc(Cl)c1
inactive: outcome [1] | outcome [2] | outcome [3] | outcome [4] | outcome [5] | outcome [6] | Potency [7] | outcome [8] | outcome [9]

N[C@@H](CSCCCO)C(=O)O
inactive: viability change, negative = cytotoxic [1] -0.153% [at 15.8 µM] | activity change, negative = cytotoxicity [2] 6.47% [at 15.8 µM] | activation [3] 6.83% [at 15.8 µM] | activity, negative = inhibition [4] -0.484% [at 10.5 µM] | activation [5] -0.038% [at 11.8 µM] | caspase activation [6] -0.396% [at 19 µM] | activity change, negative = cytotoxicity [7] 1.3% [at 19 µM] | caspase-3/7 activation [8] 0.125% [at 19 µM] | activity change, negative = cytotoxicity [9] -2.1% [at 19 µM]

CC1(C)CC(OC(=O)CCCCCCCCC(=O)OC2CC(C)(C)NC(C)(C)C2)CC(C)(C)N1
inactive: viability change, negative = cytotoxic [1] -1.01% [at 15.8 µM] | activity change, negative = cytotoxicity [2] 11.9% [at 15.8 µM] | activation [3] 0.453% [at 15.8 µM] | activity, negative = inhibition [4] 0.698% [at 10.5 µM] | activation [5] 0.325% [at 11.8 µM] | caspase activation [6] 0.485% [at 19 µM] | caspase-3/7 activation [8] -0.118% [at 19 µM] | activity change, negative = cytotoxicity [9] -0.861% [at 19 µM]

CC(=O)O[C@H]1C[C@@H]2CC[C@@]1(C)C2(C)C
inactive: outcome [1] | outcome [2] | outcome [3] | outcome [4] | outcome [5] | outcome [6] | Potency [7] | outcome [8] | outcome [9]

OC1(c2ccc(Cl)cc2)CCNCC1
inactive: outcome [1] | outcome [2] | outcome [3] | outcome [4] | outcome [5] | outcome [6] | Potency [7] | outcome [8] | outcome [9]

C=CC/C=C/C
inactive: outcome [1] | outcome [2] | outcome [3] | outcome [4] | outcome [5] | outcome [6] | outcome [8] | outcome [9]

O/N=C/C=N/O
inactive: outcome [1] | outcome [2] | outcome [3] | outcome [4] | outcome [5] | outcome [6] | Potency [7] | outcome [8] | outcome [9]

CCC(C)OC(C)CC (centres undefined)
inactive: outcome [1] | outcome [2] | outcome [3] | outcome [10] | outcome [6] | Potency [7] | outcome [8] | outcome [9]

Reference: PubChem BioAssay (Tox21)
